The values that follow come from PubChem BioAssay.

Where “and” joins values, the source holds several entries; their conditions need not be identical. Equal values may be shown once. Calls of active or inactive are those of the source.

Test [1] relates to Plasmodium falciparum Sir2 (PF13_0152, Sir2A). Kind of test: Plasmodium falciparum Sir2A binding compounds – biochemical, small-molecule microarray, 635 nm fluorescence, primary screen (AID 1098).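 Note: score merges spot fluorescence intensity with its signal-to-noise ratio.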 The settings on record: fluorescence 635 nm, higher = more signal.
A short description of test [2]: probe aDKK1 binding to arrayed compounds – biochemical, biotinylated probe, 635/667 nm fluorescence, primary screen (AID 1099).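 Note: score merges 667nm spot fluorescence with signal to noise across triplicate slides.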 The settings on record: small-molecule microarray, higher = more signal.
Test [3] is described as follows: probe aCHRDL2 binding to arrayed compounds – biochemical, biotinylated probe, 635/667 nm fluorescence, primary screen (AID 1100). Particulars: small-molecule microarray, higher = more signal.
Test [4] can be described thus: change in splice reporter luminescence, either direction, cell-based, HEK293, spliceosome inhibition project, primary screen (AID 1101).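 Note: HEK293 cells carrying a splicing-competent luciferase reporter gene; test concentration not given here.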 The settings on record: HEK293 splicing luciferase reporter, 24 h, higher = more signal, called active from +8 up or from −8 down. On the technique in general: A reporter such as luciferase makes a cellular process visible.
Test [5] addresses Fibroblast growth factor 10 (Homo sapiens) (UniProt O15520). Kind of test: compounds binding fibroblast growth factor 10 – biochemical, small-molecule microarray, 635 nm fluorescence, primary screen (AID 1102). The settings on record: FGF10 binding, fluorescence 635 nm, higher = more signal.
In test [6] the test system is glycogen synthase kinase-3 (GSK3A per assay name; protocol says GSK3B). The experiment in a line: compounds binding glycogen synthase kinase-3 – biochemical, small-molecule microarray, 635 nm fluorescence, GSK3A, primary screen (AID 1103). Note: the record names both GSK3A and GSK3B. The settings on record: fluorescence 635 nm, higher = more signal.
Test [7] has as its target Epidermal growth factor receptor (Homo sapiens) (UniProt P00533). Kind of test: compounds binding epidermal growth factor receptor – biochemical, small-molecule microarray, 635 nm fluorescence, primary screen (AID 1104).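 Note: score merges 667 nm emission intensity with spot signal to noise over triplicate slides.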 Particulars: EGFR binding, higher = more signal.
Test [8] addresses Follistatin-related protein 3 (Homo sapiens) (UniProt O95633). The experiment in a line: compounds binding follistatin-related protein 3 – biochemical, small-molecule microarray, 635 nm fluorescence, primary screen (AID 1105).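 Note: score merges emission near 667 nm and signal to noise per printed spot across three slides.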 The settings on record: FSTL3 binding, higher = more signal.
For test [9], the target named is Dickkopf-related protein 1 (Homo sapiens) (UniProt O94907). Kind of test: small molecules binding DKK1 protein – biochemical, small-molecule microarray, 635 nm fluorescence scan, primary screen (AID 1106).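 Note: score merges emission near 667 nm with signal to noise over three replicate slides.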 Particulars: higher = more signal.
The test system of test [10] is Inhibin beta A chain (activin A). Kind of test: small molecules binding activin A – biochemical, small-molecule microarray, 635 nm fluorescence scan, primary screen (AID 1107).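 Note: mouse activin A protein probed at 4.33 µg/mL on printed slides; score merges bound-protein fluorescence near 667 nm with spot signal-to-noise.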 The settings on record: INHBA, higher = more signal.
The test system of test [11] is Human papillomavirus type 1a protein E7 (residues 44-93). Kind of test: small molecules binding HPV E7 44-93 – biochemical, small-molecule microarray, residues 44-93, 635 nm fluorescence, primary screen (AID 1108).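 Note: E7 fragment applied at 1 µg/mL in TBST for 1 h at 4 C; score combines spot fluorescence with its signal to noise ratio.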 Particulars: fluorescence 635 nm, higher = more signal.
A short description of test [12]: hepatitis C replication reporter changes, two-sided – Huh7 cells, luciferase reporter, HCV replication inhibitor project, primary screen (AID 1109).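 Note: huh7 hepatoma cells harbouring a luciferase neomycin HCV replicon reporter; luciferase luminescence as measure of HCV replicon replication; test concentration not given here.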 The settings on record: Huh7 HCV replicon luciferase reporter, 48 h; higher = more signal.
Test [13] concerns the target Left-right determination factor 2 (Homo sapiens) (UniProt O00292). Kind of test: small molecules binding LEFTY2 protein – biochemical, small-molecule microarray, 635 nm fluorescence scan, primary screen (AID 1110). Particulars: higher = more signal.
Test [14] has as its target Calmodulin-1 (Homo sapiens) (UniProt P0DP23). The experiment in a line: small molecules binding calmodulin-1 with EGTA – biochemical, small-molecule microarray, Cy5-labelled CALM1, profiling panel (AID 1111).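 Note: labelled calmodulin applied in Tris saline Tween buffer holding calcium plus EGTA and DTT.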 The settings on record: Cy5-CALM1 binding fluorescence, higher = more signal.
Test [15] shares this target. The experiment in a line: small molecules binding Ca-loaded calmodulin-1 – biochemical, small-molecule microarray, Cy5-labelled CALM1, plus calcium, artefact control for SMM control-protein annotation, profiling panel (AID 1112).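 Note: score merges spot fluorescence with signal to noise from triplicate slides.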 The settings on record: Cy5-CALM1 binding fluorescence, higher = more signal.
The nature of test [16]: probe aWnt5a binding to arrayed compounds – biochemical, biotinylated probe, 635/667 nm fluorescence, primary screen (AID 1113).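 Note: score merges 667 nm fluorescence intensity with signal-to-noise per printed feature.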 Particulars: small-molecule microarray, higher = more signal.
The nature of test [17]: probe aShh binding to arrayed compounds – biochemical, biotinylated probe, 635/667 nm fluorescence, primary screen (AID 1114).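 Note: probe is biotin-labelled aShh protein from a stem cell growth factor screen; measures binding of labelled protein to compounds printed on the slide; score merges feature fluorescence at 667 nm with signal-to-noise.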 Particulars: small-molecule microarray, higher = more signal.
The nature of test [18]: probe aNog binding to arrayed compounds – biochemical, biotinylated probe, 635/667 nm fluorescence, primary screen (AID 1115).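 Note: probe is biotinylated aNog protein used at 0.15 µg/mL for 1 h at 4 C; z-score combines 667 nm fluorescence of each spot with its signal to noise.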 The settings on record: small-molecule microarray, higher = more signal.
Test [19] concerns the target Torsin-1A-interacting protein 1 (Homo sapiens) (UniProt Q5JTV8). Kind of test: compound microarray binding of lysate hLAP1 – cell lysate, small-molecule microarray, COS7 lysate, 635/667 nm fluorescence, primary screen (AID 1116). Particulars: 635 nm fluorescence, higher = more signal.
The target in test [20] is Alpha-bungarotoxin (Bungarus multicinctus) (UniProt P60615). The experiment in a line: compounds binding labelled alpha-BTX control protein – biochemical, small-molecule microarray, Alexa647 label, 635/667 nm fluorescence, artefact control for SMM control protein annotation, profiling panel (AID 1117). The settings on record: alpha-BTX-A647 binding fluorescence, higher = more signal.
Alpha-bungarotoxin (Bungarus multicinctus), sequence (P60615 whole entry, looked up): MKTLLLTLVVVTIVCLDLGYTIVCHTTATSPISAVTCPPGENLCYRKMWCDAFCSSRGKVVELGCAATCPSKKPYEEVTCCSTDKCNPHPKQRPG

Torsin-1A-interacting protein 1 (Homo sapiens), sequence (Q5JTV8 whole entry, looked up): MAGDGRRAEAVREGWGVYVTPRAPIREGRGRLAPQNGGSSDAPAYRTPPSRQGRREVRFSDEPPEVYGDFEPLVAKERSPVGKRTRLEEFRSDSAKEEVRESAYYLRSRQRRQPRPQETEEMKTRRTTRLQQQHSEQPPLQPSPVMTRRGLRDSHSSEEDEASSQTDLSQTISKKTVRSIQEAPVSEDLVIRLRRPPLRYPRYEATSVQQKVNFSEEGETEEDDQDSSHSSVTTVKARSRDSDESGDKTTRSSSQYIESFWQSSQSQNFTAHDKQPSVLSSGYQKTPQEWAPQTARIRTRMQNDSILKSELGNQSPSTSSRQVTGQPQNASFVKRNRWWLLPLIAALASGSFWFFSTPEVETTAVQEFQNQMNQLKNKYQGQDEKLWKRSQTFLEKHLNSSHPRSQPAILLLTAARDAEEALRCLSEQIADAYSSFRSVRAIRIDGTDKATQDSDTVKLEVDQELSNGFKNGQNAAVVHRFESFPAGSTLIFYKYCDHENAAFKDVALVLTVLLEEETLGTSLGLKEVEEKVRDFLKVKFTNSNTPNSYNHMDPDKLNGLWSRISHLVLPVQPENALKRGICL
Fibroblast growth factor 10 (Homo sapiens), sequence (O15520 whole entry, looked up): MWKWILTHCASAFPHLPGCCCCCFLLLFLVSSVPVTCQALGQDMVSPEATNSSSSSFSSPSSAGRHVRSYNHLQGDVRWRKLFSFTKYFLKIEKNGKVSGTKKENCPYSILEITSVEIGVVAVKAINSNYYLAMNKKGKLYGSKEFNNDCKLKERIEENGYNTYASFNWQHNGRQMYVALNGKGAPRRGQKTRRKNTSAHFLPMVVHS
Follistatin-related protein 3 (Homo sapiens), sequence (O95633 whole entry, looked up): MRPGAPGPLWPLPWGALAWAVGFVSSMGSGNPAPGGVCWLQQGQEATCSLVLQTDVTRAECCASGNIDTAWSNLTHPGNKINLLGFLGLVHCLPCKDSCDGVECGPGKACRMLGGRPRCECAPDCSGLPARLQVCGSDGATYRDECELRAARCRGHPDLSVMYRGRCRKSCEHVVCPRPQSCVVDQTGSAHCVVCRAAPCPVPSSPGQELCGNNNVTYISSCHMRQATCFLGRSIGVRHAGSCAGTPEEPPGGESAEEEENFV
Left-right determination factor 2 (Homo sapiens), sequence (O00292 whole entry, looked up): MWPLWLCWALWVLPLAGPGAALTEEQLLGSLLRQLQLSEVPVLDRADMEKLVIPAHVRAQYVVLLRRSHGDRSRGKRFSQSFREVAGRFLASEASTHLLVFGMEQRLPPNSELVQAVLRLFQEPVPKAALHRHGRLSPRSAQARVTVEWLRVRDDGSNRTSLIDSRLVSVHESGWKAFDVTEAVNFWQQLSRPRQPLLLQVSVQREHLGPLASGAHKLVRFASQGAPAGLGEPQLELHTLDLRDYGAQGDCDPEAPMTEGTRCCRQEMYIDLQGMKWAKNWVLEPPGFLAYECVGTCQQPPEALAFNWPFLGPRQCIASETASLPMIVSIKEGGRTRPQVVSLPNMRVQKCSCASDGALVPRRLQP
Epidermal growth factor receptor (Homo sapiens), sequence (P00533 whole entry, looked up): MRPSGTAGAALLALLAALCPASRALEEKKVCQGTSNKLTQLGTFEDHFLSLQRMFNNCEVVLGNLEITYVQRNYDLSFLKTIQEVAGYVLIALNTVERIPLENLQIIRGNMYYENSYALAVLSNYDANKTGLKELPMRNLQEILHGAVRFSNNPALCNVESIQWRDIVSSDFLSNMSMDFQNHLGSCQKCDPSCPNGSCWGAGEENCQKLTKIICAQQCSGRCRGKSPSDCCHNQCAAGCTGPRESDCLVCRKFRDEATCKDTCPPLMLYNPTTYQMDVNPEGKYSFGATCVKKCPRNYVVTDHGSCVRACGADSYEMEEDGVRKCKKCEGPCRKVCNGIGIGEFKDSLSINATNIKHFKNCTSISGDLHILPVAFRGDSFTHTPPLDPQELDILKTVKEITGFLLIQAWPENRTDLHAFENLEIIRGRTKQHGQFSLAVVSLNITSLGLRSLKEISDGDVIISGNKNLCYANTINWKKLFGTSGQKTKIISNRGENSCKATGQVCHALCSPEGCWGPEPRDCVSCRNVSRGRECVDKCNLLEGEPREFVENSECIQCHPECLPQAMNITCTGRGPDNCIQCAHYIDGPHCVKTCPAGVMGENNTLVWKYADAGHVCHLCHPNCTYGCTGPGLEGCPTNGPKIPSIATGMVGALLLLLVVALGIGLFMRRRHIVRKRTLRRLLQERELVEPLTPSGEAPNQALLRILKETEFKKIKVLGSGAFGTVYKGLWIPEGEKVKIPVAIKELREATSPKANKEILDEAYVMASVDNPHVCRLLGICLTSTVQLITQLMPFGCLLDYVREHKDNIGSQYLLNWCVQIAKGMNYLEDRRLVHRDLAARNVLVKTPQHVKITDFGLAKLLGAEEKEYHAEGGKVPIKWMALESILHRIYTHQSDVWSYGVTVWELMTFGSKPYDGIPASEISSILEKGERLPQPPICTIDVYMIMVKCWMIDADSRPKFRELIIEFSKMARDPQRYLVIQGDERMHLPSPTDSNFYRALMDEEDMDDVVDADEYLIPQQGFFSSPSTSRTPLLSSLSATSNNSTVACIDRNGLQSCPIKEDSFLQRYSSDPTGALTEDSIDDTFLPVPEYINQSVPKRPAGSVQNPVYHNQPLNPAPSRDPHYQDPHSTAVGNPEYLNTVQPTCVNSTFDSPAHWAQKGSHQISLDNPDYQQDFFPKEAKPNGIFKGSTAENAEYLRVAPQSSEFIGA
Dickkopf-related protein 1 (Homo sapiens), sequence (O94907 whole entry, looked up): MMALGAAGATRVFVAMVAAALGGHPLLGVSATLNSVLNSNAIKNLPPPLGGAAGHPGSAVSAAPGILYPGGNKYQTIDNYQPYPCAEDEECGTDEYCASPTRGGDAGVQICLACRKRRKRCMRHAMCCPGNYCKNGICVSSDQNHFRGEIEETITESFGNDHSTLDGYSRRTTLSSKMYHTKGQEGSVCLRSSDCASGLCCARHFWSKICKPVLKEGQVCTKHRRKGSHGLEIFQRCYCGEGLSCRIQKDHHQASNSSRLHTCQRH

As for `CC(C)C(=O)N[C@@H]1CCCN1C(=O)C=Cc1ccccc1`, the composite z-score in [1] is 0.98; in test [2], -0.311; in test [3] it was -0.469; in test [5] it was 0.419; in [6], 0.883; in test [7], 0.432. The composite z-score is 0.709 in test [8]; 0.47 in test [9]; -0.172 in test [10]; 0.734 in test [11]; 0.85 in [13]; 0.0331 in test [14]. Further, the composite z-score in [15] is -1.12; in test [16], -0.0704; in [17], -0.138; in test [18], 0.173; in test [19] it was 0.587; in test [20], 0.289. Besides, the values for the z-score in [4] and in test [12] were 0.655 (inactive) and -1.05, respectively.
As for `COCn1c2ccccc2c2nnc(C(C)=O)nc21`, the composite z-score is -0.137 and 0.312 in test [1]; -0.228 and -0.221 in test [2]; -0.42 and -0.408 in test [3]; 0.529 and 0.182 in [5]; -0.0671 and 0.0307 in test [6]; 0.574 and 0.979 in test [7]. The composite z-score is 0.383 and 0.277 in [8]; 0.808 and 0.152 in test [9]; 0.12 and 0.483 in test [10]; -0.421 and 0.238 in [11]; 0.486 and 0.305 in [13]; -0.338 and -0.015 in [14]. The composite z-score was -0.462 and -0.409 in test [15]; -0.182 and -0.124 in test [16]; -0.282 and -0.0769 in test [17]; -0.294 and -0.158 in test [18]; 0.184 and 0.0111 in test [19]; 0.0727 and 0.378 in test [20]. In addition, the z-score is -0.592 (inactive) and -0.85 (inactive) in test [4]; -0.366 and 0.141 in test [12].
On to `C=CCN(CCCC)C(=O)C(c1cccs1)N(CCOCCO)C(=O)/C=C\C(=O)O` (stereo not given), for which the composite z-score in test [1] was 1.66 and -1.5; in test [2], 0.103 and -0.18; in test [3] it was 0.792 and 0.161; in [5], -1.19 and -0.522; in test [6], -1.39 and -0.479; in test [7] it was -2.24 and -0.346. The composite z-score in test [8] is -1.97 and -0.993; in [9] it was -1.56 and -1.03; in [10], -0.593 and 0.566; in test [11], -1 and -0.515; in test [13], -2.21 and -0.742; in test [14] it was -0.501 and -0.702. Moreover, the composite z-score in test [15] is 0.988 and 0.502; in test [16] it was -0.193 and -0.096; in test [17], -0.2; in [18], 0.136 and 0.295; in test [19] it was 1.2 and 1.09; in [20] it was -2.1 and 0.069. Besides, the z-score was -1.21 (inactive) and -1.32 (inactive) in test [4]; -0.166 and 0.999 in [12].
In the case of `CC(C)CON=C1C[C@@H](O)[C@@H](O)[C@@H]2[C@@H]3C(=O)N(c4cccc(Oc5ccccc5)c4)C(=O)[C@@H]3CC[C@H]12`, the composite z-score is 0.0512 in [1]; -0.354 in test [2]; -0.712 in [3]; 0.357 in [5]; 0.278 in test [6]; 0.338 in test [7]. Besides, the composite z-score in test [8] was 0.571; in [9] it was 0.661; in test [10], -0.15; in test [11], 0.529; in [13] it was 0.432; in test [14], 0.401. The composite z-score in test [15] was -0.201; in test [16], -0.0269; in test [17], -0.0553; in [18] it was -0.5; in [19] it was 0.357; in test [20] it was 0.162. In addition, the z-score was -0.00485 (inactive) in test [4] and 0.802 in [12].
`C=CCN(C(=O)C(c1cccs1)N(C(=O)/C=C\C(=O)O)c1c(Cl)cccc1CO)C(C)(C)C` (stereo not given): the composite z-score is 1.25 and -0.0135 in test [1]; 0.352 and 0.285 in test [2]; 1.38 and 1.31 in test [3]; -2.54 and -1.41 in test [5]; -2.14 and -1.33 in test [6]; -2.12 and -2.63 in [7]. In addition, the composite z-score in test [8] is -2.45 and -2.23; in test [9], -3.69 and -3.04; in test [10], -3.4 and -1.92; in [11], -1.05 and -0.821; in test [13], -4.4 and -3.37; in test [14] it was -1.1 and -0.796. The composite z-score in [15] was 0.802 and 0.271; in [16] it was -0.304 and -0.202; in [17] it was -0.0769 and -0.138; in [18] it was -0.263 and -0.036; in test [19] it was -1.05 and -1.62; in test [20], -1.29 and -1.31. Also, the z-score was -0.321 (inactive) and -0.297 (inactive) in [4]; -0.814 and -1.62 in [12].
